Changes are numbered by the printed parent chain.
Assays:
Test in all cases: MITOMI; MITOMI, 295 K (22 C); buffer, salt and pH not stated in the material; high values mean tight binding
Details in all cases: protein: ivt; label: fluorescent; dsDNA, one strand shown
MarA wild type (WQR) = molecular target: T1, MarA wild type (WQR) (Escherichia coli, UniProt P0ACH5 1-127)
T1 sequence: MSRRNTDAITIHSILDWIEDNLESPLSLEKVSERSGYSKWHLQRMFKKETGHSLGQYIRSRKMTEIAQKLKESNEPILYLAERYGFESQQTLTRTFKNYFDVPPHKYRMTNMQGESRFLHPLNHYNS
Method in brief: (§1)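 MarA protein variants were produced by in vitro transcription and translation using the RTS E. coli HY kit, with tRNA-lys-bodipy-fl added for fluorescent labelling. Each variant was screened by MITOMI against 64 synthesized versions of the mar binding site, and protein and DNA fluorescence were read on Genepix at 295K. Association constants came from MITOMI, and each site's value is relative to the highest-affinity site for that protein variant.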

MarA RQR = molecular target: T2, MarA RQR (Escherichia coli, UniProt P0ACH5 1-127, W40R)
T2 sequence: T1 sequence with W40R
Method in brief: as §1

MarA RTR = molecular target: T3, MarA RTR (Escherichia coli, UniProt P0ACH5 1-127, W40R;Q43T)
T3 sequence: T1 sequence with W40R, Q43T
Method in brief: as §1

MarA SAR = molecular target: T4, MarA SAR (Escherichia coli, UniProt P0ACH5 1-127, W40S;Q43A)
T4 sequence: T1 sequence with W40S, Q43A
Method in brief: as §1

MarA TRR = molecular target: T5, MarA TRR (Escherichia coli, UniProt P0ACH5 1-127, W40T;Q43R)
T5 sequence: T1 sequence with W40T, Q43R
Method in brief: as §1

| Sequence | binding signal (MarA wild type (WQR)) | binding signal (MarA RQR) | binding signal (MarA RTR) | binding signal (MarA SAR) | binding signal (MarA TRR) |
| --- | --- | --- | --- | --- | --- |
| ATGAACCGTTTTGCTAAAT | 0.224 Ka relative to the best site of the variant | 0.104 Ka relative to the best site of the variant | 0.204 Ka relative to the best site of the variant | 0.776 Ka relative to the best site of the variant | 0.379 Ka relative to the best site of the variant |
| ATGGGCCGTTTTGCTAAAT | 0.236 Ka relative to the best site of the variant | 0.147 Ka relative to the best site of the variant | 0.196 Ka relative to the best site of the variant | 0.575 Ka relative to the best site of the variant | 0.368 Ka relative to the best site of the variant |
| ATGGATCGTTTTGCTAAAT | 0.224 Ka relative to the best site of the variant | 0.112 Ka relative to the best site of the variant | 0.202 Ka relative to the best site of the variant | 0.393 Ka relative to the best site of the variant | 0.365 Ka relative to the best site of the variant |
| ATGATGCGTTTTGCTAAAT | 0.319 Ka relative to the best site of the variant | 0.106 Ka relative to the best site of the variant | 0.243 Ka relative to the best site of the variant | 0.854 Ka relative to the best site of the variant | 0.404 Ka relative to the best site of the variant |
| ATGGGGCGTTTTGCTAAAT | 0.307 Ka relative to the best site of the variant | 0.11 Ka relative to the best site of the variant | 0.167 Ka relative to the best site of the variant | 0.429 Ka relative to the best site of the variant | 0.451 Ka relative to the best site of the variant |
| ATGTAACGTTTTGCTAAAT | 0.345 Ka relative to the best site of the variant | 0.135 Ka relative to the best site of the variant | 0.514 Ka relative to the best site of the variant | 0.232 Ka relative to the best site of the variant | 0.492 Ka relative to the best site of the variant |
| ATGGCTCGTTTTGCTAAAT | 0.35 Ka relative to the best site of the variant | 0.759 Ka relative to the best site of the variant | 0.904 Ka relative to the best site of the variant | 0.656 Ka relative to the best site of the variant | 0.362 Ka relative to the best site of the variant |
| ATGAGCCGTTTTGCTAAAT | 0.237 Ka relative to the best site of the variant | 0.107 Ka relative to the best site of the variant | 0.27 Ka relative to the best site of the variant | 1 Ka relative to the best site of the variant | 0.448 Ka relative to the best site of the variant |
| ATGCAACGTTTTGCTAAAT | 0.365 Ka relative to the best site of the variant | 0.142 Ka relative to the best site of the variant | 0.188 Ka relative to the best site of the variant | 0.461 Ka relative to the best site of the variant | 0.501 Ka relative to the best site of the variant |
| ATGTTGCGTTTTGCTAAAT | 0.405 Ka relative to the best site of the variant | 0.193 Ka relative to the best site of the variant | 0.518 Ka relative to the best site of the variant | 0.191 Ka relative to the best site of the variant | 0.665 Ka relative to the best site of the variant |
| ATGTTTCGTTTTGCTAAAT | 0.217 Ka relative to the best site of the variant | 0.214 Ka relative to the best site of the variant | 0.716 Ka relative to the best site of the variant | 0.21 Ka relative to the best site of the variant | 0.539 Ka relative to the best site of the variant |
| ATGAGACGTTTTGCTAAAT | 0.307 Ka relative to the best site of the variant | 0.0985 Ka relative to the best site of the variant | 0.229 Ka relative to the best site of the variant | 0.913 Ka relative to the best site of the variant | 0.362 Ka relative to the best site of the variant |
| ATGCCTCGTTTTGCTAAAT | 0.454 Ka relative to the best site of the variant | 0.232 Ka relative to the best site of the variant | 0.235 Ka relative to the best site of the variant | 0.486 Ka relative to the best site of the variant | 0.474 Ka relative to the best site of the variant |
| ATGCGACGTTTTGCTAAAT | 0.369 Ka relative to the best site of the variant | 0.148 Ka relative to the best site of the variant | 0.24 Ka relative to the best site of the variant | 0.43 Ka relative to the best site of the variant | 0.589 Ka relative to the best site of the variant |
| ATGGCACGTTTTGCTAAAT | 1 Ka relative to the best site of the variant | 0.647 Ka relative to the best site of the variant | 0.432 Ka relative to the best site of the variant | 0.741 Ka relative to the best site of the variant | 0.392 Ka relative to the best site of the variant |
| ATGCCACGTTTTGCTAAAT | 0.646 Ka relative to the best site of the variant | 0.243 Ka relative to the best site of the variant | 0.223 Ka relative to the best site of the variant | 0.379 Ka relative to the best site of the variant | 0.497 Ka relative to the best site of the variant |

Source: article PMC3315485, “Probing the Informational and Regulatory Plasticity of a Transcription Factor DNA–Binding Domain”
